Inconclusive results are not listed. Active and inactive are the calls of the source. Calls come from the whole dose curve; as a rule, active = well fitted inhibition curve with a large enough effect; inconclusive = small, poorly fitted or top-dose-only effect; inactive = flat fitted curve, though single readings scatter.
% is set by controls: 0 for no effect and ±100 for the full control effect; potency is the fitted concentration of half-maximal effect.

The subject of the first assay is HEK293. The experiment in a line: Cytotoxic Profiling of Annotated Libraries Using Quantitative High-Throughput Screening (AID 1296008). Note: nearly all actives have a fitted effect of over 60% in size. The following applies: Five cell lines viability, CellTiter-Glo ATP luminescence, 48-72 h; max response: hits give low values. A digest of the protocol:
(§1)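 Cytotoxicity was measured as CellTiter-Glo ATP luminescence, read after 10 min at room temperature. Compound treatment of the cells lasted 48 or 72 hr at 37 degrees Celsius in a qHTS format.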
A general note: Cellular ATP, detected with luciferase, serves as a proxy for viable cell number.
`Nc1ccc(N=Nc2ccccc2)c(N)n1`: the max response is 4.3% (inactive). With `O=C(OCc1ccccc1)c1ccc(O)cc1`, the result was inactive. For `C[C@]12CC[C@@H]3c4ccc(OC(=O)c5ccccc5)cc4CC[C@H]3[C@@H]1CC[C@@H]2O`, the max response is -10% (inactive). Consider `CC(=O)Nc1ccc(NC(=S)NC(=O)c2ccc(C(C)(C)C)cc2)cc1`, for which the Potency was 651 nM (active). For `C/C(=C\C(=O)OCCCCCCCCC(=O)O)C[C@@H]1OC[C@H](C[C@@H]2O[C@H]2[C@@H](C)[C@H](C)O)[C@@H](O)[C@H]1O`, the max response was -15.8% (inactive). Consider `Oc1ccc(/C=C/c2cc(O)cc(O)c2)cc1`, for which the max response was -3.47% (inactive).

The subject of the next assay is HaCat. The assay is described as above. The conditions noted are these: Five cell lines viability, CellTiter-Glo ATP luminescence, 48-72 h; hits give low values. A digest of the protocol: as §1
For the compound `O=C(O)Cc1cc(I)c(Oc2ccc(O)c(I)c2)c(I)c1`, the call was inactive.

As for `COc1ccc2nc(NC(=O)Nc3ccccc3)sc2c1`, the result was inactive. In the case of `Nc1ccc(N=Nc2ccccc2)c(N)n1`, the max response was 0.77% (inactive). On to `CC(=O)Oc1cccc2c1C(=O)c1c(OC(C)=O)cc(C(=O)O)cc1C2=O`, for which the compound was classed as inactive.

In the case of `C[C@]12CC[C@@H]3c4ccc(OC(=O)c5ccccc5)cc4CC[C@H]3[C@@H]1CC[C@@H]2O`, the max response is -1.32% (inactive). For `CC(=O)Nc1ccc(NC(=S)NC(=O)c2ccc(C(C)(C)C)cc2)cc1`, the max response is -11.2% (inactive). For `CN(C)CCCSc1ccccc1NC(=O)/C=C/c1ccccc1`, the outcome was inactive. Same read-out and setting: next, `CC(C)(C)c1ccc(CN2CCN(C(c3ccccc3)c3ccc(Cl)cc3)CC2)cc1` (stereo not given): “inactive”. Take `C/C(=C\C(=O)OCCCCCCCCC(=O)O)C[C@@H]1OC[C@H](C[C@@H]2O[C@H]2[C@@H](C)[C@H](C)O)[C@@H](O)[C@H]1O`: the max response was -2.01% (inactive).

Values taken from PubChem BioAssay (NCATS).
